Measurements as given in the supplement of paper PMC13380429.

Tests used:
[1] = test system: Vero E6 infected with SARS-CoV-2; assay: morphology score (similarity to uninfected cells); higher = more like uninfected cells; details: 24 h
[2] = test system: Vero E6 infected with SARS-CoV-2; assay: SARS-CoV-2 infection rate relative to infected DMSO; higher = more infection, active = 60 or less; details: 24 h

| Compound | morphology score [1] | SARS-CoV-2 infection rate [2] |
| --- | --- | --- |
| CC(C)C(=O)c1c(C(C)C)nn2ccccc12 [ibudilast] (10 µM) | 0.0924 | 97% (inactive) |
| C[C@]12C=CC(=O)C=C1CC[C@@H]1[C@@H]2C(=O)C[C@@]2(C)[C@H]1CC[C@]2(O)C(=O)CO [prednisone] (10 µM) | -0.177 | 108% (inactive) |
| Cc1ccccc1/N=N/c1ccc(/N=N/c2c(O)ccc3ccccc23)c(C)c1 [sudan-IV] (10 µM) | 0.126 | 92% (inactive) |
| Cc1ncc(CO)c(CO)c1O [pyridoxine] (10 µM) | 0.0823 | 108% (inactive) |
| CCCOC(C(=O)OC1CCN(C)CC1)(c1ccccc1)c1ccccc1 [propiverine] (10 µM) | 0.677 | 41% (active) |
| CCCCCCCCCCCCCCCCCCCCCCCCC(=O)O [pentacosanoic-acid] (10 µM) | 0.211 | 96% (inactive) |
| CCOC(CN1CCN(CC(C)C(=O)c2ccccc2)CC1)c1ccccc1 (stereo not drawn) [eprazinone] (10 µM) | 0.35 | 96% (inactive) |
| FC(F)(F)Oc1ccc2nc(-c3ccc(OCCOCCOc4ccc(-c5nc6ccc(OC(F)(F)F)cc6[nH]5)nc4)cn3)[nH]c2c1 (10 µM) | -0.247 | 116% (inactive) |
| Cc1coc2c1C(=O)C(=O)c1c-2ccc2c(C)cccc12 [tanshinone-I] (10 µM) | -0.0142 | 106% (inactive) |
| C[S+]([O-])c1ccc(-c2nc(-c3ccc(F)cc3)c(-c3ccncc3)[nH]2)cc1 (stereo not drawn) (10 µM) | 0.0867 | 95% (inactive) |
| N[C@@H](CS(=O)O)C(=O)O [L-cysteinesulfinic-acid] (10 µM) | -0.0506 | 108% (inactive) |
| CCn1c(=O)[nH]c2cc(Cl)c(Cl)cc21 (10 µM) | 0.171 | 83.5% (inactive) |
| CCN(C(C)=O)c1cccc(-c2ccnc3c(C#N)cnn23)c1 (10 µM) | 0.0588 | 98.5% (inactive) |
| NS(=O)(=O)OC[C@@H]1C[C@@H](n2ccc3c(N[C@H]4CCc5ccccc54)ncnc32)C[C@@H]1O [pevonedistat] (0.833333 µM) | -0.404 | 110% (inactive) |
| Nc1nc(=O)c2sc(=O)n([C@@H]3O[C@H](CO)[C@@H](O)[C@H]3O)c2[nH]1 (10 µM) | 0.013 | 100% (inactive) |
| C[C@H]1C[C@@H]2[C@H]([C@@H](O)C[C@@]3(C)[C@H]2CC[C@]3(O)C(=O)CO)[C@@]2(C)C=CC(=O)C=C12 [methylprednisolone] (10 µM) | -0.0624 | 108% (inactive) |
| CCN(CC)CCNC(=O)c1cc(Cl)c(N)cc1OC [metoclopramide] (10 µM) | -0.00451 | 107% (inactive) |
| O=C(O)COc1ccc(OCCNC[C@H](O)COc2ccccc2)cc1 (10 µM) | -0.002 | 104% (inactive) |
| Cn1cnnc1Sc1c([N+](=O)[O-])ncn1C (10 µM) | 0.299 | 87% (inactive) |
| CCN(CC)CCOC(=O)c1ccc(N)cc1 [procaine] (10 µM) | -0.107 | 115% (inactive) |
| CCn1c(=O)[nH]c2ccccc21 (10 µM) | 0.182 | 92.5% (inactive) |
| N#Cc1ncccn1 [2-cyanopyrimidine] (10 µM) | 0.0613 | 108% (inactive) |

| Compound | morphology score [1] | SARS-CoV-2 infection rate [2] |
| --- | --- | --- |
| Nc1ccc2ncnc(NCCc3ccc(Oc4ccccc4)cc3)c2c1 (10 µM) | -0.17 | 102% (inactive) |
| O=C1c2c(O)cc(O)cc2O[C@H](c2ccc(O)c(O)c2)[C@H]1O [taxifolin] (10 µM) | 0.187 | 99.5% (inactive) |
| C[C@@H]1O[C@@H](O[C@H]2[C@H](Oc3cc(O)c4c(c3)O[C@H](c3ccc(O)cc3)CC4=O)O[C@H](CO)[C@@H](O)[C@@H]2O)[C@H](O)[C@H](O)[C@H]1O [Naringin (Naringoside)] (10 µM) | 0.254 | 106% (inactive) |
| NC(=O)c1cn(Cc2c(F)cccc2F)nn1 [rufinamide] (10 µM) | 0.218 | 102% (inactive) |
| CCCN1CC(NS(=O)(=O)N(CC)CC)CC2Cc3c(O)cccc3CC21 (stereo not drawn) [quinagolide] (10 µM) | -0.243 | 112% (inactive) |
| CN1CCC2=C(C1)C(c1ccccc1)c1ccccc12 (stereo not drawn) [phenindamine] (10 µM) | -0.171 | 112% (inactive) |
| CN1CCC[C@@H]1Cc1c[nH]c2ccc(CCS(=O)(=O)c3ccccc3)cc12 [eletriptan] (10 µM) | 0.207 | 102% (inactive) |
| CC(CNS(=O)(=O)C(C)C)c1ccc(-c2ccc(C#N)cc2)cc1 (stereo not drawn) (10 µM) | -0.219 | 114% (inactive) |
| O=C(O)c1ccc(-c2ccc3cc(O)c(C45CC6CC(CC(C6)C4)C5)cc3c2)cc1 (10 µM) | -0.0522 | 106% (inactive) |
| CCCn1c(=O)c2[nH]c(-c3cnn(Cc4cccc(C(F)(F)F)c4)c3)nc2n(CC)c1=O (10 µM) | 0.163 | 103% (inactive) |
| C[C@H]1CN(C[C@H](Cc2ccccc2)C(=O)NCC(=O)O)CC[C@@]1(C)c1cccc(O)c1 [alvimopan] (10 µM) | 0.116 | 106% (inactive) |
| O=C(Nc1cc(-c2ccccc2)nn1-c1ccccc1F)c1ccc([N+](=O)[O-])cc1 (10 µM) | 0.233 | 93.5% (inactive) |
| CC(=O)N1CCC[C@H]1C(=O)N[C@@H](Cc1cnc[nH]1)C(=O)N[C@@H](CO)C(=O)N[C@@H](CS)C(=O)N[C@@H](CC(N)=O)C(N)=O (10 µM) | 0.0957 | 93% (inactive) |
| CCCOc1ccc2[nH]cc(C3=CCNCC3)c2n1 (10 µM) | 0.24 | 96% (inactive) |
| COc1cc(NS(=O)(=O)c2ccc(N)cc2)ncn1 [sulfamonomethoxine] (10 µM) | 0.102 | 89.5% (inactive) |
| CC[C@@]1(O)C(=O)OCc2c1cc1n(c2=O)Cc2c-1nc1cc(F)c(C)c3c1c2[C@@H](N)CC3 [exatecan-mesylate] (0.833333 µM) | 0.0535 | 110% (inactive) |
| Cc1nnsc1C(=O)Nc1ccc(-n2nc(C(F)(F)F)cc2C(F)(F)F)cc1 (10 µM) | -0.0783 | 106% (inactive) |
| CNC(=N)NCCC[C@H](N)C(=O)O [targinine] (10 µM) | 0.0428 | 106% (inactive) |
| Cc1cccc(C(=O)O)c1O [hydroxytoluic-acid] (10 µM) | -0.137 | 106% (inactive) |
| CC(=O)NCC(=O)N[C@H](CCC(=O)O)C(=O)O [N-acetylglycyl-D-glutamic-acid] (10 µM) | 0.127 | 98% (inactive) |
| CC(C)[C@H](C(=O)Nc1ccc(C(=O)NO)cc1)c1ccccc1 (10 µM) | 0.0602 | 104% (inactive) |
| Cc1cccn2c(=O)c(-c3nnn[nH]3)cnc12 [pemirolast] (10 µM) | 0.106 | 94.5% (inactive) |

| Compound | morphology score [1] | SARS-CoV-2 infection rate [2] |
| --- | --- | --- |
| O=C1NCCc2[nH]c(-c3ccncc3)cc21 (0.833333 µM) | 0.0617 | 106% (inactive) |
| COc1cccc(CCc2ccccc2OCC(CN(C)C)OC(=O)CCC(=O)O)c1 (stereo not drawn) [sarpogrelate] (10 µM) | 0.198 | 100% (inactive) |
| Clc1cccc(Cl)c1NC1=NCCN1 [clonidine] (10 µM) | 0.0616 | 100% (inactive) |
| Cc1cnc(Nc2ccc(N3CCN(C)CC3)cc2)nc1Nc1cccc(S(=O)(=O)NC(C)(C)C)c1 (0.833333 µM) | 0.106 | 122% (inactive) |
| Cc1nc(C)c(Cl)c(O)c1Cl [clopidol] (10 µM) | -0.0297 | 108% (inactive) |
| CC(C)NC(=N)NC(=N)Nc1ccc(Cl)cc1 [proguanil] (10 µM) | -0.0553 | 112% (inactive) |
| O=C(O)CCCN1CCC(O[C@@H](c2ccc(Cl)cc2)c2ccccn2)CC1 [bepotastine] (10 µM) | 0.0921 | 90% (inactive) |
| CNCc1cc(-c2ccccc2F)n(S(=O)(=O)c2cccnc2)c1 [vonoprazan] (10 µM) | 0.00653 | 114% (inactive) |
| O=C(O)C[CH2][Ge](=[O])[O][Ge](=[O])[CH2]CC(=O)O [propagermanium] (10 µM) | 0.128 | 94% (inactive) |
| C=CC(=O)Nc1cccc(Oc2nc(Nc3ccc(N4CCN(C)CC4)cc3)ncc2Cl)c1 (10 µM) | -0.115 | 118% (inactive) |
| O=C(O)C(F)(F)C(F)(F)C(F)(F)C(F)(F)C(F)(F)C(F)(F)C(F)(F)F [ammonium-perfluorocaprylate] (10 µM) | -0.0312 | 112% (inactive) |
| Oc1ccc2[nH]cc(C3=CCNCC3)c2n1 (10 µM) | 0.00585 | 90% (inactive) |
| CCCCOc1nc(N)c2c(n1)N(Cc1cccc(CN3CCCC3)c1)CC(=O)N2 (10 µM) | -0.135 | 106% (inactive) |
| CCOC(=O)[C@H](CCc1ccccc1)N[C@@H](C)C(=O)N1[C@H](C(=O)O)C[C@H]2CCCC[C@@H]21 [trandolapril] (10 µM) | 0.00679 | 106% (inactive) |
| NC(=O)c1cnc(N[C@@H]2CCCC[C@@H]2N)nc1Nc1cccc(-n2nccn2)c1 (10 µM) | 0.582 | 17.5% (active) |
| COc1ccc(O)cc1 [mequinol] (10 µM) | -0.0349 | 105% (inactive) |
| CN(Cc1ccccc1)C(=O)[C@H](Cc1ccc2ccccc2c1)NC(=O)[C@@H]1CCCN1C(=O)Nc1ccccc1[N+](=O)[O-] (10 µM) | 0.00351 | 108% (inactive) |
| CCOC(=O)C1=C[C@]2(CC)CCCN3CCc4c(n1c1ccccc41)[C@@H]32 [vinpocetine] (10 µM) | 0.176 | 102% (inactive) |
| O=C(NCc1ccc2c(c1)OCO2)c1c(Cl)cccc1Cl [alda-1] (10 µM) | 0.107 | 104% (inactive) |
| CC(O)CN1CCN(CC(=O)[O-])CCN(CC(=O)[O-])CCN(CC(=O)[O-])CC1.[Gd+3] (stereo not drawn) [gadoteridol] (10 µM) | -0.0781 | 108% (inactive) |
